Consider 55 molecules from ChEMBL document CHEMBL4513216, “Probing the Open Global Health Chemical Diversity Library for Multistage-Active Starting Points for Next-Generation Antimalarials” (ACS Infect Dis, 2020).

The whole screen tested about 69,000 compounds, of which about 8,600 (12%) showed an effect of 50% or more. The entries come from a sample that favours strong results as a whole.

For this assay, the system named is Plasmodium berghei. Nature of the assay: Screen against P. berghei liver stage (PbLuc), transformed with Luciferase, at 10uM. It is filed as functional, HepG2. Particulars: tested at 10 uM.
Consider `O=C(NCc1cccc(F)c1)N1CCc2ncnc(NC3CC3)c2CC1`, for which the INHIBITION stood at 16.8%.
For `NC(=O)NC(=O)C(c1ccccc1)N1CCN(Cc2ccsc2)CC1` (stereo not given), the INHIBITION is listed as 4.52%.
In the case of `Cc1ccc(N2C[C@H]3OCC[C@H]3[C@H](C(=O)NCC3CC3)C2)nn1` it was 49.7%; in that of `OCCN(Cc1ccno1)Cc1cc(Br)ccc1F`, 25.3%.
For `COc1ccc(NC(=O)CCNc2ncccn2)cn1` the value was 61%; for `CC(C)NC(=O)Nc1ccc(CS(=O)(=O)C(C)(C)C)cc1`, -8.69%; for `O=C(CN1CCc2sccc2C1)Nc1nccs1`, -41.6%.
In the case of `O=C1CN(Cc2cn(CC3CCCN(C4CCSCC4)C3)nn2)CCN1` (stereo not given) it was 54.5%; in that of `CC(=O)Nc1cccc(Cn2nc(C)nc2C)c1`, 39.7%.
`Cc1cc(C2CCCCCN2Cc2cn(C)nc2C)no1` (stereo not given): the INHIBITION is 6.32%.
In the case of `Cc1cccc(CN2CC[C@H]3O[C@H](C(=O)Nc4cnccn4)CC[C@H]32)n1`, the INHIBITION came out at 34.3%.
For `COc1cc(C2c3c(n[nH]c3C)N=C3COC(=O)C32)cc(Br)c1O` (stereo not given) the value was 62.3%.
In the case of `N#Cc1cccc(N2CCCC3(C2)CN(c2ncc(F)cn2)CCO3)n1` (stereo not given) it was 8.31%; in that of `FC(F)(F)c1csc(N2CCN(Cc3ccccn3)CC2)n1`, 1.56%; in that of `CSCC[C@@H](CO)NC(=O)c1sc(-c2ccccc2Cl)nc1C`, 9.84%.
In the case of `CCOCCNC(=O)[C@@H]1CCCN1c1nccc(Nc2ccccc2)n1` it was 6.55%; in that of `Cn1nc(-c2cccc(Cl)c2)c(Br)c1C(=O)O`, 46.1%.
Take `CC(=O)N1CCCN(C(=O)CCc2c(C)nc3ccnn3c2C)CC1`: the INHIBITION was 10%.
In the case of `Fc1ccc(CN2C[C@@H]3OCCN(CCN4CCCC4)[C@@H]3C2)cc1` it was 11.3%; in that of `Cc1cc(C)n(C(=O)c2cn(C)nc2S(=O)(=O)N2CCSCC2)n1`, 56.5%; in that of `CN(Cc1ccccn1)C(=O)c1nc(S(C)(=O)=O)n2ccccc12`, 36.85%.
For `O=C(Cc1ccc(Cl)cc1)N1CCC(O)(C(F)(F)F)C1` (stereo not given) the value was -55%; for `CS(=O)(=O)N1CCCC12CCN(Cc1nccs1)CC2`, 28.2%.
For `CCNCCc1nc2cc(F)ccc2[nH]1` the value was 72.3%; for `O=C(CNCC1CCCN1c1cccnn1)NCCc1cccs1` (stereo not given), 28%.
With `O=C1CC(c2cccnc2)C2(CCN(S(=O)(=O)C3CC3)CC2)N1` (stereo not given), the INHIBITION is on record as 9.67%.
For `CCS(=O)(=O)N1CC[C@]2(C[C@@H](OCC3CC3)CO2)C1` the value was 15.1%.
For `O=C(NCCN1CCCCC1=O)C1CCC(=O)N(C2CCCC2)C1` (stereo not given) the value was 55.6%; for `Cc1nc(C2CCCN2Cc2ccn(C)c(=O)c2)no1` (stereo not given), 5.7%.
In the case of `COCC(=O)Nc1cnn(COc2ccc(F)cc2Cl)c1` it was 0.348%; in that of `CCn1ncc(S(=O)(=O)NC2(CN3CCOCC3)CCCCC2)c1C`, 32.8%; in that of `Cc1noc(C)c1CC(=O)NCCN1CCN(S(C)(=O)=O)CC1`, -47.8%.
Take `Cc1cnc(CN2CCCC(c3cc(C)[nH]n3)C2)cn1` (stereo not given): the INHIBITION was 35.9%.
In the case of `Cc1cccc2c1nc1n2[C@@H](CNC2CCCCC2)COC1` it was 51%; in that of `CS(=O)(=O)c1cnc(N2CCCC2)nc1C1CCN(C(=O)C2CC2)CC1`, -15.7%.
For `O=C(C1CCC1)N1CCC(C2CCN(Cc3ccc(Cl)cc3)C2)CC1` (stereo not given) the value was 55.6%.
In the case of `COc1cccnc1-c1ccc(F)c2c1OC(CN)C2` (stereo not given) it was -66.7%; in that of `N#Cc1ccccc1OCCN1CCCCC1C(=O)N1CCOCC1` (stereo not given), 47.1%.
As for `CC(C)CCc1cc(C(=O)O)nc2[nH]c(=O)[nH]c(=O)c12`, the INHIBITION is reported as 2.29%.
For `CC(C)CN1CCC(NCCNc2cccnc2)CC1` the value was 52.7%.
In the case of `Cc1ccc(CCN2CCC(N(C)Cc3noc(C4CC4)n3)C2)cc1` (stereo not given) it was 27.9%; in that of `O=C(c1cc[nH]n1)N1CCc2c(nc(N3CCCCC3)[nH]c2=O)C1`, 3.91%; in that of `c1ccc(NCc2cnc3n2CCN(C2CCOC2)CC3)nc1` (stereo not given), 81.2%.
In the case of `COc1ccc(C2SCC(=O)Nc3n[nH]cc32)c(OC)c1OC` (stereo not given) it was 32.5%; in that of `Cc1ccccc1C1(C(=O)N2CCCC(n3cncn3)C2)CC1` (stereo not given), 27.8%; in that of `Cc1ccnc(OCC(=O)N2CCN(c3ncccn3)CC2)n1`, -17.8%.
In the case of `CC(NC(=O)CN1CCN(c2cccc(Cl)c2)CC1)c1ccco1` (stereo not given), the INHIBITION was 22.6%.
For `Cc1nc2c(c(N3CCN(c4ncccc4C(N)=O)CC3)n1)CCNC2` the value was 32.5%; for `Cc1nc(CNC(=O)c2cc(Cn3ccnc3C(C)C)[nH]n2)sc1C`, 37.9%.
In the case of `CCn1ccc(C(=O)N2CCCN(Cc3ccccc3F)CC2)cc1=O` it was 73.4%.
In the case of `CCn1ccnc1C1CCN(C(=O)C(O)c2ccc(Cl)cc2)CC1` (stereo not given) it was 6.66%; in that of `Cc1cc(C(=O)N(C)Cc2cccs2)nc(N2CCOCC2)n1`, 19.3%.
Consider `Cc1nccn1[C@@H]1CC[C@@H](NC(=O)CCCn2cncn2)[C@H]1O`, for which the INHIBITION was 25.071%.
In the case of `Cc1nc(C)c(C(=O)N2Cc3ccccc3OCC2Cn2ccnc2)o1` (stereo not given) it was 25.8%; in that of `O=C(c1cnn2ccccc12)N1CCCC(OCc2ccccn2)C1` (stereo not given), 15.7%.
